High-throughput results (PubChem BioAssay)
Rows were chosen to be rich in hits. Some 4% of all compounds tested hit in one or more screens of this group.
PAX8 inh HTS – inhibitors of PAX8 transcriptional activity in RMG-I cells; RMG-I TPO-luciferase reporter, SteadyGlo, 24 h; inhibition, % at 12.6 µM; 360,000 compounds, 1.2% hits; AID 652154;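 active means mean replicate inhibition at least 60% with every replicate also reaching 60%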;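 further: luciferase light reporting Pax8 driven TPO promoter activity; plate controls were median of neutral control wells for no effect and mitoxantrone controls for full effect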
Wnt act – Wnt/beta-catenin pathway activation; Wnt/beta-catenin reporter cell assay, activator, plate reader; 300,000 compounds, 1.2% hits; activation, % at 9.35 µM; in the data active means activation above about 30%, passing the limit was not always enough;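 further: 0% = neutral control wells and 100% = positive control wells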
MITF TRPM1 HTS – increases MITF-driven TRPM1 promoter luciferase signal; SK-MEL-5 TRPM1-promoter luciferase, 24 h; % of positive control, neutral wells = 0; activation, % at 12.5 µM; 300,000 compounds, 0.75% hits; AID 588334;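 active means mean activation of at least 80% with every replicate also reaching 80%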;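 further: 0% = neutral control wells and 100% = parthenolide positive control wells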
EWS-Fli inh – blocks EWS/Fli oncoprotein-driven transcription | AID 651661 | 350,000 compounds, 0.67% hits | A673 NR0B1-luciferase reporter, viability-normalised | inhibition, % at 12.6 µM;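 active means mean inhibition of at least 50% after viability correction, with every replicate also passing that limit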;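 further: firefly luciferase signal divided by Alamar Blue viability fluorescence both relative to DMSO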
esBAF inh – inhibitors of esBAF chromatin remodeling in mouse ES cells. Bmi1-luciferase knock-in reporter, 24 h; 100% = twice the neutral-well signal. reporter increase, % at 12.5 µM. AID 602393. 350,000 compounds, 2% hits; in the data active means activation above about 40%;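 further: 0% = median of the plate's neutral control wells and 100% = double that signal; a rise in the Bmi1 reporter signal indicates esBAF inhibition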
MITF TRPM1 inh – reduces MITF-dependent TRPM1 promoter luciferase signal; SK-MEL-5 TRPM1 promoter luciferase, 24 h; inhibition, % at 12.5 µM; 330,000 compounds, 0.83% hits;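 active means mean inhibition across replicates of 60% or more, whatever share of single replicates reaches that level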
The depositor's hits bear a star; u = inconclusive; x = no result shown; ! = a repeat was not active.

SMILES | PAX8 inh HTS | Wnt act | MITF TRPM1 HTS | EWS-Fli inh | esBAF inh | MITF TRPM1 inh
N#CCc1ccc(OC(=O)c2cccnc2Cl)cc1 | -8 | 39* | 70 | -10 | 60* | -74
Cc1ccc(S(=O)(=O)Nc2ccc3c(c2)CC(=O)N([C@H](C)CO)C[C@H](C)[C@H](CN(C)S(=O)(=O)c2ccc(F)cc2)O3)cc1 | 79* | x | x | 6 | -3 | x
C[C@@H]1CCCCO[C@H](CN(C)S(=O)(=O)c2ccc(F)cc2)[C@@H](C)CN([C@H](C)CO)C(=O)c2cc(NC(=O)Nc3ccc(C(F)(F)F)cc3)ccc2O1 | 74*! | -9 | x | 7 | 6 | x
Cc1ccccc1S(=O)(=O)NCC[C@H]1CC[C@H](NC(=O)C2CC2)[C@@H](CO)O1 | 3 | x | x | -2 | 2 | x
COc1ccc(NC(=O)Nc2ccc3c(c2)[C@@H]2C[C@H](CC(=O)NC4CCCC4)O[C@@H](CO)[C@@H]2O3)cc1 | -1 | x | x | 3 | 4 | x
COc1ccc(S(=O)(=O)Nc2ccc(O)c3ccccc23)cc1 | x | x | -66 | x | 7 | 69*
N=c1c2c(n(Cc3ccc(Br)cc3)c3c1CCC3)CCCC2 | 78* | -6 | -63 | 40 | x | 65*
C[C@H](CO)N1C[C@H](C)[C@@H](CN(C)C(=O)Cc2ccccc2)Oc2ncc(C#Cc3ccccc3F)cc2C1=O | x | x | x | 2 | -2 | x
Cc1cnc(NC(=O)c2sc(Nc3ccccc3)nc2N)o1 | -64 | 38* | x | -77 | x | -60
Nc1nc2c(nnn2C2CC(O)C(CO)O2)c(=O)[nH]1 (stereo unspecified) | 83* | -2 | x | -13 | 17 | x
COCc1c(C(=O)Nc2nc(C)cs2)oc2ccccc12 | 28 | 7 | -11 | -32 | x | 7
O=C1c2ccccc2S(=O)(=O)N1CC1CC(c2ccccc2Cl)=NO1 (stereo unspecified) | -204 | 93* | 94* | x | 14 | -101
Cc1ccc(C(=O)OCC(=O)c2ccccc2)cc1 | -260 | 36* | 64 | -26 | 8 | -68
CCCC(=O)Nc1nc(-c2ccccc2)ns1 | -114 | u | u | x | x | -79
CC1CCN(S(=O)(=O)c2ccc3c(c2)C(=NO)c2cc(S(=O)(=O)N4CCC(C)CC4)ccc2-3)CC1 | x | x | -99 | x | -71 | 100*
O=C(COC(=O)c1cccnc1Cl)c1ccccc1 | x | 1 | 52 | -3 | 44* | -49
CCn1c(O)c(C#N)c(C)cc1=O | 14 | 48* | x | -10 | x | 8
Cn1ccc(NC(=O)c2ccc(Cl)cc2Cl)n1 | -177 | 35* | u | -70 | 30 | -82
Cc1noc(C)c1S(=O)(=O)Nc1ccc2c(c1)C(=O)N([C@@H](C)CO)C[C@H](C)[C@@H](CN(C)C(=O)NC(C)C)O2 | x | x | x | -1 | -4 | x
O=C(Nc1nc2c(F)cccc2s1)c1ccc([N+](=O)[O-])o1 | 19 | 0 | x | -105 | 30 | x
CNC(=S)N/N=C/c1ccc(C(C)C)cc1 | x | x | 57 | x | 59* | -52
CO[C@@H]1CN(C)C(=O)c2cc(NC(=O)CC(F)(F)F)ccc2OC[C@@H](C)N(C(=O)c2ccccc2F)C[C@@H]1C | -20 | x | x | -7 | x | x
Cc1ccnc(NC(=O)Nc2cccc(F)c2)c1 | x | x | x | x | -11 | -4
O=S(=O)(Nc1nc2ccccc2nc1NCc1ccco1)c1ccc(Cl)cc1 | x | x | -7 | x | -1 | 6
Cc1nn(CCCC(=O)NCc2ccc(Cl)cc2)c(C)c1[N+](=O)[O-] | -5 | -3 | -11 | x | x | 7
SMILES | PAX8 inh HTS | Wnt act | MITF TRPM1 HTS | EWS-Fli inh | esBAF inh | MITF TRPM1 inh
Cc1noc(C)c1S(=O)(=O)N(C)C[C@@H]1OCCCC[C@@H](C)Oc2ccc(NC(=O)Nc3cccc4ccccc34)cc2C(=O)N([C@H](C)CO)C[C@H]1C | 24 | x | x | 10 | 9 | x
CC(=O)N(C)C[C@H]1[C@@H](c2ccc(C#CC(C)C)cc2)[C@@H](CO)N1C(=O)C1CCC1 | x | x | x | -4 | x | x
CCCCC1CCC(C(=O)N(CC(C)C)c2c(N)n(CCCC)c(=O)[nH]c2=O)CC1 (stereo unspecified) | 9 | -3 | -74 | 0 | x | 74*
Cc1ccc(S(=O)(=O)Nc2ccc3c(c2)C(=O)N([C@H](C)CO)C[C@H](C)[C@@H](CN(C)S(=O)(=O)c2ccc(F)cc2)OCCCC[C@H](C)O3)cc1 | 86* | x | x | -11 | 0 | x
O=C1/C(=N\S(=O)(=O)c2cccs2)C([n+]2cccc(Cc3ccccc3)c2)=C([O-])c2ccccc21 | x | x | x | x | x | 91*
C[C@@H]1CCCCO[C@H](CN(C)C)[C@H](C)CN([C@H](C)CO)C(=O)c2cc(NS(=O)(=O)c3ccc(Cl)cc3)ccc2O1 | 8 | x | x | -6 | -3 | x
O=C(CCN1C(=O)/C(=C\C=C\c2ccccc2)SC1=S)Nc1ccccc1C(=O)O | -3 | 3 | -4 | x | 11 | 4
C[C@H]1CN([C@@H](C)CO)C(=O)Cc2cc(NS(C)(=O)=O)ccc2O[C@@H]1CN(C)C(=O)Nc1ccc2c(c1)OCO2 | -28 | x | x | -9 | 0 | x
CN1C(=O)C2C(C1=O)C1C=C(CCCO)C2C(c2ccc(CN3CCCC3)cc2)N1Cc1sc2ccccc2c1Cl (stereo unspecified) | 9 | x | x | 0 | x | x
C[C@@H]1CN([C@H](C)CO)C(=O)c2cc(NC(=O)Nc3ccc(C(F)(F)F)cc3)ccc2O[C@@H]1CN(C)C(=O)Nc1ccc2c(c1)OCO2 | x | x | x | -1 | 0 | x
CO[C@H]1CN(C)C(=O)c2ccc(NC(=O)Nc3ccccc3F)cc2OC[C@H](C)N(C)C[C@H]1C | x | x | x | 2 | -3 | x
Cc1ccc(C(=O)NNC(=O)CCCN2C(=O)/C(=C/c3ccccc3Cl)SC2=S)cc1 | 19 | -6 | -7 | 31 | x | 7
CC(C)OC(=O)c1ccc(NC(=O)c2ccco2)cc1 | x | 19 | 110* | x | 61* | -109
C[C@H]1CCCCO[C@H](CN(C)S(=O)(=O)c2ccc(Cl)cc2)[C@@H](C)CN([C@@H](C)CO)C(=O)c2cc(NS(=O)(=O)c3ccc(F)cc3)ccc2O1 | 86* | x | x | 14 | -7 | x
C=CCC(Nc1ccccc1)C12C=CC(O1)C(C(=O)OC)=C2C(=O)OC (stereo unspecified) | x | x | -79 | x | 1 | 80*
c1ccc2c(c1)Nc1cc3ccccc3cc1S2 | -65 | 38* | x | -91 | x | -60
COc1ccc(-n2nc(C(=O)NCC(=O)N3CCN(c4ccc(F)cc4)CC3)c3ccccc3c2=O)c(OC)c1 | -28 | 3 | 10 | -68 | 30 | -6
Cc1c(CC(=O)NC(C)C)c(=O)oc2cc3c(cc12)CCC(C)(C)O3 | -77 | 20 | 75 | -86 | 49* | -70
COc1ccc(C(=O)OCC(=O)c2ccc3c(c2)NC(=O)CO3)cc1OC | -1 | -2 | 0 | -4 | -3 | 5
CN(C)CCCNC(=O)C[C@@H]1CC[C@H](NS(=O)(=O)c2ccc(F)cc2)[C@H](CO)O1 | -8 | x | x | -4 | 1 | x
C[C@H](CO)N1C[C@H](C)[C@H](CN(C)S(=O)(=O)c2ccc(C(F)(F)F)cc2)OCc2ccccc2-c2c(n(C)c3ccccc23)C1=O | 54 | x | x | -8 | x | x
Cc1ccc2nc(NCCc3ccc(Cl)cc3)c3nncn3c2c1 | -8 | -1 | 13 | -4 | -4 | -9
COCCNC(=O)c1cc(-c2ccc(-c3ccccc3)cc2)nc2ccccc12 | -65 | 9 | 49 | -121 | 47* | -47
O=C(CN1CCCC1)Nc1nnc(-c2cccs2)s1 | -25 | 2 | -6 | -11 | x | 8
O=C(O)c1ccc(C(=O)Nc2ccc(F)cc2)cc1 | -30 | -2 | -105 | -2 | 2 | 106*
COc1ccc(OCCCSc2ncccn2)cc1 | x | x | 113* | x | 57* | -103
